# PubChem BioAssay AID1851 (National Center for Advancing Translational Sciences (NCATS), 2009)
# Screen size: about 16,000 compounds; about 2,600 (16%) were called active. Roughly 20% stayed inconclusive and do not appear here. Only a sample is shown. A number with no mark means an inactive call. Calls come from the whole dose curve; as a rule, active = well fitted curve in the direction sought with a large enough effect; inconclusive = small, poorly fitted or top-dose-only effect, or effect the other way; inactive = no such curve, though single readings can be large or run the other way.
# Biological target: Cytochrome P450 2D6 (Homo sapiens) (UniProt P10635)
# Assay: Cytochrome panel assay with activity outcomes
# Conditions: recombinant CYP, pro-luciferin dealkylation, luminescence, p450-cyp2d6; series mostly up to 57.1 µM; activity, negative = inhibition: at the top concentration
# % is set by controls: 0 for no effect and ±100 for the full control effect.
# Cytochrome P450 2D6 (Homo sapiens), sequence (P10635 whole entry, looked up): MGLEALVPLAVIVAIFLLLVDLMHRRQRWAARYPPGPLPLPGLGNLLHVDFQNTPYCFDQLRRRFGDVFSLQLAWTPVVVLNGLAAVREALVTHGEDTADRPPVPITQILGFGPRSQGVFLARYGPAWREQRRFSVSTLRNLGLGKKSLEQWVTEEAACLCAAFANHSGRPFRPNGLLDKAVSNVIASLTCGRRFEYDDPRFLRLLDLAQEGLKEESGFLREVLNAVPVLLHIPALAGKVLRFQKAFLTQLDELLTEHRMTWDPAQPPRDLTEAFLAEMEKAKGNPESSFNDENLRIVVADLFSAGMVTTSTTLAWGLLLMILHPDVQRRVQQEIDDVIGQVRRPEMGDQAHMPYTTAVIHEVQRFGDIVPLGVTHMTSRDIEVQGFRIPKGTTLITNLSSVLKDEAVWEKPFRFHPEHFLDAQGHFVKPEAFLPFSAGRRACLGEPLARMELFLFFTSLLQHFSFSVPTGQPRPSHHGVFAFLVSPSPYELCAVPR
SMILES,"activity, negative = inhibition",AC50
COc1c(N2CCN(C(=S)Nc3ccc(F)cc3)C(C)C2)c(F)cc2c(=O)c(C(=O)O)cn(C3CC3)c12 (stereo not drawn),-2.42%,–
CCCSc1nnc2n(N)c(=O)c3ccccc3n12,-7.37%,–
COc1ccc2c(c1)N(C[C@@H](C)CN(C)C)c1ccccc1S2,–,63.1 nM (active)
CC(CCc1ccccc1)NC(=O)C(=O)NCCO (stereo not drawn),22.2%,–
CCCCN1C2=NCCCN2c2ccccc21,–,5010 nM (active)
O=C(c1ccco1)N1CCC2(CCN(Cc3nccs3)CC2)CC1,–,1000 nM (active)
O=C(Nc1ccccc1)N1CC2(CCN(C(=O)c3cc(C(F)(F)F)cc(C(F)(F)F)c3)CC2)C1,-2.55%,–
O=S1(=O)CCN(c2ccccc2CC(c2c[nH]c3ccccc23)c2c[nH]c3ccccc23)CC1,-18% [at 11.4 µM],–
C#CCCCO/N=C1/[C@H]2O[C@@H]2[C@@H](O)[C@H]2[C@H]1CCn1c(=O)n(Cc3cc4c(cc3Cl)OCO4)c(=O)n12,-0.473% [at 11.4 µM],–
CNc1ccnc(-c2ccccc2C(F)(F)F)n1,-1.5%,–
COc1ccc(N2C(=O)CSC2c2cccc(F)c2)c(OC)c1 (stereo not drawn),17.9%,–
Cc1ccc(C(=O)N2C3C=CC(C3)C2(C(F)(F)F)C(F)(F)F)cc1 (stereo not drawn),5.65%,–
Cc1ccc(N2CCN(CCC(=O)O)CC2)cc1,-9.16% [at 11.4 µM],–
Cc1cccc(C(=O)Nc2nnc(-c3ccc(C(C)(C)C)cc3)s2)c1,7.99%,–
CC(C)c1ccc(CNc2cc(N3CCCC3)ccc2[N+](=O)[O-])cc1,-12.9%,–
S=c1nc[nH]c2c1ncn2Cc1ccco1,1.42% [at 11.4 µM],–
Cc1ccc(/C=N/n2cnnc2)s1,-11.6%,–
CC(=O)NCCNc1ccnc(-c2ccccc2C)n1,-10.3%,–
COc1ccc(OC)c(NC(=O)[C@H]2CC=CC[C@H]2C(=O)O)c1,14.4%,–
CN(C)CCCN1c2ccc3ccccc3c2Sc2cccc(Cl)c21,–,501 nM (active)
COCCn1c(=O)c(-c2cccc(Cl)c2)nc2cncnc21,-8.21%,–
Cc1nc(SCC(=O)c2cc3ccccc3oc2=O)c(C#N)c(C)c1C(=O)Nc1ccccc1,13.9%,–
COC(=O)C/C=C\[C@@H](C)[C@@H](/C=N\OC[C@@H]1O[C@H](c2ccccc2)C=C[C@@H]1Oc1ccc(OC)cc1)OC,-17.7% [at 11.4 µM],–
O=C(NNS(=O)(=O)c1cc(Cl)cc(Cl)c1)c1sccc1-n1cccc1,-28.4%,–

SMILES,"activity, negative = inhibition",AC50
CCCc1ccc(C2C3=C(CC(C)(C)CC3=O)NC3=C2C(=O)c2ccccc23)cc1 (stereo not drawn),3.78%,–
Cc1ccc(C(=O)N/N=C/c2sc(=O)n(Cc3cccc(C(=O)O)c3)c2Cl)cc1,12.6%,–
COc1ccc2[nH]cc(CCNc3ncncc3-c3cccnc3)c2c1,–,12600 nM (active)
Cc1nc2nc(-c3ccc(Cl)cc3)nn2c(C)c1Cl,-3.06%,–
Cc1ccc(-n2c(C)cc(C(=O)CSc3n[nH]c(N)n3)c2C)cc1,-0.813%,–
Oc1ccccc1C(Sc1nc2ccccc2s1)Sc1nc2ccccc2s1,-20.9% [at 11.4 µM],–
C[C@@H]1CCCN(C[C@@H](O)CN2CCCc3ccccc32)C1,–,1580 nM (active)
O=C(CNC(=O)c1cccs1)NCC(=O)OCc1ccc(Cl)cc1,–,15800 nM (active)
CCOC(=O)C1CN(S(=O)(=O)c2cccc(C(F)(F)F)c2)c2cc(CC(=O)OC)ccc2O1 (stereo not drawn),-21.1%,–
O=S(=O)(c1ccccc1)N1N=C(c2cccs2)CC1c1ccc(Br)cc1 (stereo not drawn),–,1120 nM (active)
O=C(c1cnccn1)N1CCC2(CCCN(c3ccccc3)C2)CC1,-6.98%,–
O=C(NCc1ccc(Cl)cc1)c1ccc(Cl)cc1[N+](=O)[O-],-15.3%,–
O=C(COc1ccc2ccccc2c1)NNC(=O)Cc1cccc2ccccc12,-1.19%,–
N[C@@H](Cn1cc(F)c(=O)[nH]c1=O)C(=O)O,9.04%,–
Cc1ccc(NC(=O)CN2C(=O)N/C(=C/c3ccc(C)o3)C2=O)cc1,9.19%,–
Cc1ccc(-c2csc(C(C#N)=C3CCCC3)n2)cc1,-8.56%,–
Cc1nc(SCC(=O)Nc2ccc3c(c2)OCCO3)c2oc3ccccc3c2n1,-8.87%,–
CC(=O)N1N=C(c2cccc([N+](=O)[O-])c2)OC1c1ccccc1Cl (stereo not drawn),-11.9%,–
CO[C@@H]1COC(=O)C/C=C\[C@@H](C)[C@@H]2C=C[C@H](O)[C@@H](COC(=O)CCC[C@H]1C)O2,4.34% [at 11.4 µM],–
C[C@@H](c1ccccc1)N1C(=O)[C@H]2[C@H]3[C@H](O)[C@H](O)C/C(=N/OCc4ccccc4)[C@H]3CC[C@@H]2C1=O,6.68% [at 11.4 µM],–
COc1ccc2cc(CCC(C)=O)ccc2c1,-4.42% [at 25.6 µM],–
COc1ccc(C(=O)NN)cc1COc1ccc(Br)cc1,–,12600 nM (active)
S=C(Nc1ccc2cn[nH]c2c1)Nc1ccc2cn[nH]c2c1,–,2000 nM (active)
CCOC(=O)N1CCN(S(=O)(=O)c2ccc3[nH]cc(C(=O)O)c(=O)c3c2)CC1,1.73%,–
